Measured values taken from PubChem BioAssay AID1159580 (chemical genetic matrix, 2015).
Hit rate of the full screen: of about 5,500 compounds, about 2,000 (36%) were called active. Inconclusive results (about 18%) are left out. No stated cut-off is given here; in the data, active means normalized growth mostly below about 0.91 (no sharp cut-off); inconclusive means no clear call, values can overlap the other calls; inactive means mostly above about 0.92. The list shows a part of the results.

Assay: chemical genetic growth profiling, strain panel (AID 1159580);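 further: tested at 20 µM; growth read once vehicle control cultures reached saturation at 30 °C; 1 = growth at the plate median or of vehicle wells; lower values mean less growth of the strain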
Conditions: S. cerevisiae deletion strains, growth OD

Measured: normalized growth

CCOP(=S)(OCC)SCn1c(=O)oc2cc(Cl)ccc21
inactive: locus YAL013W, strain DEP1, active compounds read low 1 | locus YAL021C, strain ccr4, active compounds read low 0.957 | locus YAL026C, strain drs2, active compounds read low 0.972 | locus YAL030W, strain snc1, active compounds read low 0.947 | locus YBL061C, strain skt5, active compounds read low 0.949 | locus YBR021W, strain FUR4, active compounds read low 0.998 | locus YBR023C, strain chs3, active compounds read low 0.946 | locus YBR171W, strain sec66, active compounds read low 0.922 | locus YBR229C, strain ROT2, active compounds read low 0.997 | locus YBR231C, strain swc5, active compounds read low 0.956 | locus YBR279W, strain paf1, active compounds read low 0.977 | locus YCL011C, strain gbp2, active compounds read low 0.961 | locus YCL016C, strain dcc1, active compounds read low 0.955 | locus YCL029C, strain bik1, active compounds read low 0.985 | locus YCL061C, strain MRC1, active compounds read low 0.956 | locus YCL069W, strain vba3, active compounds read low 0.968 | locus YCR088W, strain abp1, active compounds read low 0.961 | locus YDL005C, strain med2, active compounds read low 0.968 | locus YDL035C, strain GPR1, active compounds read low 0.987 | locus YDL040C, strain nat1, active compounds read low 0.961 | locus YDL074C, strain BRE1, active compounds read low 0.928 | locus YDL101C, strain DUN1, active compounds read low 1.01 | locus YDL134C, strain PPH21, active compounds read low 0.991 | locus YDL185W, strain tfp1, active compounds read low 1 | locus YDL192W, strain arf1, active compounds read low 0.989 | locus YDR001C, strain nth1, active compounds read low 0.96 | locus YDR069C, strain doa4, active compounds read low 0.956 | locus YDR101C, strain arx1, active compounds read low 0.992 | locus YDR150W, strain NUM1, active compounds read low 0.995 | locus YDR159W, strain sac3, active compounds read low 0.97 | locus YDR162C, strain NBP2, active compounds read low 0.987 | locus YDR195W, strain ref2 1.04 | locus YDR297W, strain sur2, active compounds read low 0.943 | locus YDR318W, strain mcm21, active compounds read low 0.993 | locus YDR334W, strain swr1, active compounds read low 0.965 | locus YDR335W, strain msn5, active compounds read low 0.974 | locus YDR388W, active compounds read low 0.994 | locus YDR392W, strain spt3, active compounds read low 0.872 | locus YDR502C, strain sam2, active compounds read low 0.986 | locus YEL003W, strain gim4, active compounds read low 0.961 | locus YEL037C, strain rad23, active compounds read low 0.975 | locus YEL061C, strain CIN8 (second series), active compounds read low 0.96 | locus YEL061C, strain CIN8, active compounds read low 0.99 | locus YER015W, strain faa2, active compounds read low 0.967 | locus YER016W, strain bim1, active compounds read low 0.958 | locus YER110C, active compounds read low 0.993 | locus YER111C, strain swi4, active compounds read low 0.965 | locus YER155C, strain BEM2 (second series), active compounds read low 0.952 | locus YER155C, strain BEM2, active compounds read low 0.993 | locus YER167W, strain BCK2, active compounds read low 1 | locus YFR010W, strain ubp6, active compounds read low 0.979 | locus YGL078C, strain dbp3, active compounds read low 0.984 | locus YGL086W, strain mad1, active compounds read low 0.986 | locus YGL167C, strain pmr1, active compounds read low 0.921 | locus YGL173C, strain kem1, active compounds read low 0.943 | locus YGL227W, strain vid30, active compounds read low 0.963 | locus YGL240W, strain doc1, active compounds read low 0.935 | locus YGL248W, strain PDE1, active compounds read low 0.985 | locus YGL253W, strain hxk2, active compounds read low 0.961 | locus YGR078C, strain PAC10, active compounds read low 0.994 | locus YGR135W, strain pre9, active compounds read low 0.977 | locus YGR229C, strain SMI1, active compounds read low 1.01 | locus YGR252W, strain gcn5, active compounds read low 0.987 | locus YHR013C, strain ard1, active compounds read low 1.01 | locus YHR027C, strain rpn1, active compounds read low 0.959 | locus YHR030C, strain SLT2, active compounds read low 0.984 | locus YHR079C, strain IRE1 (second series), active compounds read low 0.996 | locus YHR094C, strain hxt1, active compounds read low 0.994 | locus YHR129C, strain ARP1, active compounds read low 0.986 | locus YHR142W, strain chs7, active compounds read low 0.954 | locus YHR200W, strain rpn10, active compounds read low 0.99 | locus YIL066C, strain RNR3, active compounds read low 1.01 | locus YIL073C, strain SPO22, active compounds read low 1.06 | locus YIL125W, strain kgd1, active compounds read low 0.984 | locus YIR030C, strain dcg1, active compounds read low 0.989 | locus YJL092W, strain hpr5, active compounds read low 0.965 | locus YJL095W, strain BCK1 (second series), active compounds read low 0.941 | locus YJL095W, strain BCK1, active compounds read low 0.975 | locus YJL115W, strain asf1, active compounds read low 0.969 | locus YJL129C, strain trk1, active compounds read low 0.907 | locus YJL134W, strain LCB3, active compounds read low 0.994 | locus YJL154C, strain vps35, active compounds read low 0.972 | locus YJL164C, strain tpk1, active compounds read low 0.943 | locus YJL166W, strain qcr8, active compounds read low 0.942 | locus YJL168C, strain set2, active compounds read low 0.991 | locus YJL187C, strain SWE1 (second series), active compounds read low 1 | locus YJL187C, strain SWE1, active compounds read low 0.95
active: locus YBR009C, strain hhf1, active compounds read low 1.35 [resistant] | locus YDR137W, strain rgp1, active compounds read low 0.81
